MEKK2 mut-MEK5 – MEK5 binding signal on mutant MEKK2 PB1, primary screen, biochemical, multiplex bead flow cytometry, Alexa488-MEK5; percent response, % at 10 µM; 290,000 tested, 0.35% active; Alexa488-MEK5 binding to MEKK2 mutant; AID 1530, 2009; in the data active = percent response above about 24%, passing the limit was not always enough
SUMO Mot1 rescue – yeast Mot1-301 growth rescue at high temperature, primary screen, SUMOylation pathway inhibitor project, S. cerevisiae, ATP luminescence, 38.5C; growth rescue, % at 18.8 µM; 320,000 tested, 1% active; AID 2716, 2010; S. cerevisiae Mot1-301 growth rescue; percent above DMSO median, 100 means doubled;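 active = every valid replicate shows activation above 250% relative to neutral control wells; inactive = the rest, any valid replicate at or below 250%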;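 note: OY570 slx delta 5 strain wells were the positive control but not used for scaling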
MEKK2wt PB1 HTS – modulators of MEK5 binding to wildtype MEKK2, primary screen, biochemical, multiplex bead flow cytometry, Alexa488-MEK5; Mitogen-activated protein kinase kinase kinase 2 (Homo sapiens), Q9Y2U5; Alexa488-MEK5 binding to MEKK2 WT; actives lie on both sides; binding response (% of control), % at 10 µM; 290,000 tested, 1.1% active; in the data active = binding response below about 67% or above about 130%
CHT allo act – CHT positive allosteric modulators, primary screen, cell-based, membrane potential dye, choline EC20; CHT-expressing cells; stronger effect = higher value; LV-AA mutant CHT in HEK293 cells; B-score at 10 µM; AID 488977, 2010; High affinity choline transporter 1 (Homo sapiens), Q9GZV3; 310,000 tested, 0.49% active;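 active = initial fluorescence not abnormally high and integrated response B-score, plate-corrected, over 3 SD above library mean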
MEKK3 PB1 HTS – modulators of MEKK3-MEK5 PB1 binding, primary screen, biochemical, wildtype MEKK3, multiplex bead flow cytometry, Alexa488-MEK5; binding response (% of control), % at 10 µM; Mitogen-activated protein kinase kinase kinase 3 (Homo sapiens), Q99759; bead-based flow cytometry, Alexa488-MEK5 binding to MEKK3; actives lie on both sides; 0 = blocked by unlabeled MEK5, 100 = vehicle; 290,000 tested, 1.4% active;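 active = binding response more than 3 SD above or below the average of its plate-row segment, actives on both sides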;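 note: Alexa488 bead fluorescence after subtracting the streptavidin-only scavenger bead signal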
Target sequence (Q99759 whole entry, looked up): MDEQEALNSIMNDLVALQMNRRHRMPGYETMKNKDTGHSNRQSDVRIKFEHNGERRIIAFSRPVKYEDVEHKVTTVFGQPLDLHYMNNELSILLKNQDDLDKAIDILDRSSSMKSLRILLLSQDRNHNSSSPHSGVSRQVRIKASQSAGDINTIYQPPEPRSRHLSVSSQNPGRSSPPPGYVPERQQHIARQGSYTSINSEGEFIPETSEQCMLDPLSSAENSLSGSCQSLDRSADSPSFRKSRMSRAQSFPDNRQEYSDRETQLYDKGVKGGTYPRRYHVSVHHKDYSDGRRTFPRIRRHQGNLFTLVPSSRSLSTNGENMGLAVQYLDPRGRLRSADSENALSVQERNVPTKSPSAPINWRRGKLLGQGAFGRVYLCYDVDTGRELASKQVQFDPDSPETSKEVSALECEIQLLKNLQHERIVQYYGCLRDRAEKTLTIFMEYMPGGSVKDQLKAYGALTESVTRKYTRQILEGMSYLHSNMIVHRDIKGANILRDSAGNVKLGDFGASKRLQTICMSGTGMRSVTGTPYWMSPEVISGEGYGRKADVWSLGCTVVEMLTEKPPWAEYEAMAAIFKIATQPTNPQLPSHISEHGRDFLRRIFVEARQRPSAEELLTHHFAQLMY
CHT block – inhibitors of human choline transporter CHT; 310,000 tested, 0.86% active; High affinity choline transporter 1 (Homo sapiens), Q9GZV3; CHT-expressing cells, membrane potential dye, choline response; stronger effect = lower value; B-score at 10 µM;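 active = B-score over 3 SD under the library average, and starting fluorescence ratio not unusually high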;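 note: choline stimulus applied at its EC90 after an EC20 pre-addition; B-score computed on integrated fluorescence ratio after choline addition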
MEKK2wt confirm – modulators of MEK5 binding to wildtype MEKK2, confirmation, biochemical, single concentration, multiplex bead flow cytometry; Alexa488-MEK5 binding to MEKK2 WT; actives lie on both sides; binding response (% of control), % at 10 µM; shares compounds with MEKK3 PB1 HTS; 5,900 tested, 2.4% active; in the data active = binding response below about 16% or above about 210%; inactive = in between
MEKK2mut-MEK5 – mutant MEKK2 PB1-MEK5 binding signal retest – biochemical, single concentration, multiplex bead flow cytometry, confirmation. shares compounds with MEKK3 PB1 HTS. Alexa488-MEK5 binding to MEKK2 mutant. percent response, % at 10 µM. 5,900 tested, 2% active; in the data active = percent response mostly above about 71%, no sharp cut-off; inactive = mostly below about 38%;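 note: higher means compound restores mutant binding toward wildtype level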
MEKK3-MEK5 inh – MEKK3 wild-type PB1 binding to MEK5, inhibitors, confirmation, biochemical, bead multiplex flow cytometry, single concentration, wildtype; shares compounds with MEKK3 PB1 HTS; Alexa488-MEK5 binding to MEKK3; stronger effect = lower value; binding response (% of control), % at 10 µM; 5,900 tested, 1.8% active;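 active = binding response below 72% of control, or above a set upper limit, though filed actives all read lower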;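 note: 100% = DMSO only wells and 0% = binding blocked by excess unlabeled MEK5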
Starred values were filed as active, the others as inactive; [ ] = another dose, or the depositor's remark. The list is not random: actives were taken first. Their share in the collection is about 4.1%.

What do the screens show for `Cc1ccc(C(=O)Nc2cccc(C(F)(F)F)c2)cc1NC(=O)c1c[nH]c2cc(C(F)(F)F)ccc2c1=O`?
SUMO Mot1 rescue: 0.4

Results for Cc1noc(C)c1COC(=O)CCc1nc2ccccc2s1 ?
MEKK2 mut-MEK5: 8.0; SUMO Mot1 rescue: 16.4; MEKK2wt PB1 HTS: 127.0; CHT allo act: inactive; MEKK3 PB1 HTS: 130.0*; CHT block: inactive; MEKK2wt confirm: 100.0; MEKK2mut-MEK5: 1.0; MEKK3-MEK5 inh: 98.0

What do the screens show for `COc1cc(O)c(C(CCN2CCCC2)c2ccc(N(C)C)cc2)c(OC)c1` (stereo not drawn)?
MEKK2 mut-MEK5: 8.0; SUMO Mot1 rescue: 7.8; MEKK2wt PB1 HTS: 153.0*; CHT allo act: inactive; MEKK3 PB1 HTS: 119.0; CHT block: inactive; MEKK2wt confirm: 129.0; MEKK2mut-MEK5: 37.0; MEKK3-MEK5 inh: 106.0

How did CC[n+]1ccc(/C=C/c2ccc(N(C)C)cc2)c2ccccc21 do in these assays?
MEKK2 mut-MEK5: 38.0; MEKK3 PB1 HTS: 94.0

Results for CCN(CC)CCN(C(=O)c1c(F)cccc1F)c1nc2cc(C)cc(C)c2s1 ?
MEKK2 mut-MEK5: 15.0; SUMO Mot1 rescue: -4.6; MEKK2wt PB1 HTS: 136.0; CHT allo act: inactive; MEKK3 PB1 HTS: 106.0; CHT block: inactive

How did COC(=O)c1ccc(/C=C(\C#N)c2ccccn2)cc1 do in these assays?
MEKK2 mut-MEK5: -47.0; SUMO Mot1 rescue: 177.4; MEKK2wt PB1 HTS: 1.0*[inhibitor]; CHT allo act: inactive; MEKK3 PB1 HTS: 2.0*[inhibitor]; CHT block: inactive; MEKK2wt confirm: 89.0; MEKK2mut-MEK5: -34.0; MEKK3-MEK5 inh: 87.0

How did Cn1nc(C(C)(C)C)c([N+](=O)[O-])c1C(=O)NCCO do in these assays?
MEKK2 mut-MEK5: -3.0; SUMO Mot1 rescue: -5.9; MEKK2wt PB1 HTS: 100.0; CHT allo act: inactive; MEKK3 PB1 HTS: 95.0; CHT block: inactive

How did O=[N+]([O-])c1cccc(S(=O)(=O)Nc2ccc3cn[nH]c3c2)c1 do in these assays?
SUMO Mot1 rescue: -24.5

How did CCN(C(=O)c1cn(C)c(=O)c2cc(OC)c(OC)cc12)c1cc(C)ccc1C do in these assays?
MEKK2 mut-MEK5: -9.0; SUMO Mot1 rescue: -16.4; MEKK2wt PB1 HTS: -2.0*[inhibitor]; CHT allo act: inactive; MEKK3 PB1 HTS: 1.0*[inhibitor]; CHT block: inactive; MEKK2wt confirm: 98.0; MEKK2mut-MEK5: -5.0; MEKK3-MEK5 inh: 102.0

How did COc1cc2ccccc2cc1C(=O)NC(=S)Nc1cc(C(=O)O)ccc1C do in these assays?
MEKK2 mut-MEK5: 0.0; MEKK2wt PB1 HTS: 110.0; MEKK3 PB1 HTS: 129.0*; MEKK2wt confirm: 100.0; MEKK2mut-MEK5: 0.0; MEKK3-MEK5 inh: 103.0

What do the screens show for `COc1ccc(OC)c(NC(=S)NCCSc2ccc(C)cc2)c1`?
MEKK2 mut-MEK5: 1.0; SUMO Mot1 rescue: -6.3; MEKK2wt PB1 HTS: 112.0; CHT allo act: inactive; MEKK3 PB1 HTS: 142.0*; CHT block: inactive; MEKK2wt confirm: 108.0; MEKK2mut-MEK5: 7.0; MEKK3-MEK5 inh: 106.0

Results for COC(=O)c1ccn(Cc2ccccc2Cl)n1 ?
MEKK2 mut-MEK5: 5.0; MEKK2wt PB1 HTS: 112.0; MEKK3 PB1 HTS: 111.0

What do the screens show for `Cn1c(-c2ccco2)n[nH]c1=S`?
MEKK2 mut-MEK5: 0.0; SUMO Mot1 rescue: 16.4; MEKK2wt PB1 HTS: 114.0; CHT allo act: inactive; MEKK3 PB1 HTS: 116.0; CHT block: inactive

What do the screens show for `COc1cc(/C=N/N=C(N)N)ccc1OCc1ccc(Cl)cc1`?
MEKK2 mut-MEK5: 69.0*; SUMO Mot1 rescue: 7.2; MEKK2wt PB1 HTS: 230.0*; CHT allo act: inactive; MEKK3 PB1 HTS: 122.0; CHT block: inactive; MEKK2wt confirm: 180.0; MEKK2mut-MEK5: 48.0; MEKK3-MEK5 inh: 102.0

How did Cc1cccc(Cl)c1OCCCCn1ccnc1 do in these assays?
MEKK2 mut-MEK5: 0.0; SUMO Mot1 rescue: 342.9; MEKK2wt PB1 HTS: 98.0; CHT allo act: inactive; MEKK3 PB1 HTS: 96.0; CHT block: inactive

Results for CC(C)COCC1CC2(CC(C)(c3csc(N)n3)OC2=O)C(=O)O1 (stereo not drawn) ?
MEKK2 mut-MEK5: 4.0; SUMO Mot1 rescue: -1.5; MEKK2wt PB1 HTS: 106.0; MEKK3 PB1 HTS: 107.0

What do the screens show for `Nc1ccc(S(=O)(=O)Nc2nccc(/C=C/c3ccccc3F)n2)cc1`?
MEKK2 mut-MEK5: 0.0; SUMO Mot1 rescue: 2.3; MEKK2wt PB1 HTS: 116.0; CHT allo act: inactive; MEKK3 PB1 HTS: 134.0*; CHT block: inactive; MEKK2wt confirm: 95.0; MEKK2mut-MEK5: -3.0; MEKK3-MEK5 inh: 97.0

Results for N#CCc1nc2n(n1)Cc1ccccc1-2 ?
SUMO Mot1 rescue: 9.0; MEKK2wt PB1 HTS: 136.0*; CHT allo act: inactive; MEKK3 PB1 HTS: 124.0*; CHT block: inactive; MEKK2wt confirm: 101.0; MEKK2mut-MEK5: 16.0; MEKK3-MEK5 inh: 103.0

Source: PubChem BioAssay
